Reference: PubChem BioAssay (NCI)
The panel holds about 83,000 compounds, 20% with a hit somewhere; the sample as a whole holds those more often.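 Interpretation: 100, growth as untreated; towards 0, rising growth inhibition; 0, no net growth; 0 to -100, cell death. Compounds scoring below 10 were considered active.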 Active and inactive are the calls of the source.

The molecules below were run on MDA-MB-468 breast (assay: NCI-60 one-dose screen, 48 h (100 = growth as untreated, 0 = no growth, -100 = all killed)). Conditions: 10 µM unless noted.
For `O=c1c(CNc2ccc(S(=O)(=O)Nc3ncccn3)cc2)coc2ccccc12`, the growth was 108% (inactive). `Cc1ccc(C)c(CN(C)C)c1O` was tested, and the growth was 97.7% (inactive). With `N#Cc1ccccc1-c1ccc(Cn2c(-c3cscn3)nc3c(Cl)cccc32)cc1` the growth was 55.7% (inactive). `C[N+]1(CCC[N+]2(C)C[C@@H]3[C@H](C2)[C@@H]2C=C[C@H]3C2)CCOCC1` (stereo not given in full) was tested, and the growth was 108% (inactive). `CC1=NOCC(=O)N1` was tested, and the growth was 95.9% (inactive). For `CC(C)(Sc1cc(C(C)(C)C)c(O)c(C(C)(C)C)c1)Sc1cc(C(C)(C)C)c(OC(=O)CCCC(=O)O)c(C(C)(C)C)c1`, the growth was 43.5% (inactive). In the case of `C=C1C(=O)O[C@H]2[C@H]1CC/C(CNC(=O)c1cc3cc(OC)ccc3[nH]1)=C\CC[C@@]1(C)O[C@@H]21`, the growth is reported as -67.7% (active). In the case of `CCN1C(=O)N(CC)C2C1NN=c1s/c(=C3\C(=O)N(C)c4ccccc43)c(=O)n12` (stereo not given), the growth is reported as 13.4% (inactive). For `C#CCOc1ccc2ncnc(Nc3ccc(NC(=O)CCl)cc3)c2c1`, the growth was -57.7% (active). For `CCCCCCCCCCCC1=NC(C)(C)CN1CCO`, the growth was 15% (inactive). With `Nc1ccc(-c2ccc(-c3ccccc3N)c3[nH]c4ccccc4c23)cc1` the growth was -5.32% (active). `COC(=O)CC[C@@H](C)[C@H]1CC[C@H]2[C@@H]3CC[C@@H]4C[C@H](O)CC[C@]4(C)[C@H]3C[C@H](O)[C@]12C` was tested, and the growth was 103% (inactive). In the case of `COCCn1cc(-c2nc(-c3cc4cccnc4[nH]3)cs2)c2cc(OC)ccc21`, the growth is reported as -24% (active). For `Cc1ccccc1N1CCN(C2=C(Cl)C(=O)c3ncccc3C2=O)CC1`, the growth was -68.8% (active). `COc1cc(-c2nc(SCc3ccc(C)cc3)[nH]c(=O)c2C#N)ccc1OCc1ccccc1` was tested, and the growth was 87.3% (inactive). With `O=C(Nc1ccc2ncnc(Nc3cccc(C(F)(F)F)c3)c2c1)c1cccs1` the growth was -2.49% (active). For `CCCCOc1nc2c(C)cccc2cc1C1CNC(=O)c2ccccc2N1` (stereo not given), the growth was 51.6% (inactive). In the case of `Cc1nnc(-c2cc3c(ccc4ccccc43)oc2=O)c2cn(-c3ccc(Cl)cc3)nc12`, the growth is reported as 96.4% (inactive). `Cn1ccnc1C(=O)/C=C/c1ccc(C(=O)Nc2ccc(NC(=O)CCNC(=O)c3csc(Br)n3)cc2)cc1` was tested, and the growth was 48.4% (inactive). In the case of `Cn1c([N+](=O)[O-])cnc1/C=C1\Oc2ccc(Br)cc2C1=O`, the growth is reported as 13.1% (inactive). `O=C(/C=C/Nc1ccc(S(=O)(=O)O)cc1)c1ccc(F)cc1` was tested, and the growth was 95.8% (inactive). In the case of `O=C(N/N=C/c1ccccc1SSc1ccccc1/C=N/NC(=O)c1ccccc1)c1ccccc1`, the growth is reported as 51.9% (inactive). With `CCCCCCCCc1ccc(CCC(N)(CO)CO)cc1` the growth was -93.1% (active). `CC(=O)c1ccc(NC(=O)COc2ccc(C3SCC(=O)N3c3ccc(Br)cc3)cc2)cc1` (stereo not given) was tested, and the growth was 92% (inactive). `CCOc1ccc(/C=N/Nc2cc(C)nc3ccc(Br)cc23)cc1` was tested, and the growth was 65.2% (inactive). In the case of `COc1cc(-c2nc(-c3nc4cc(C(=O)c5ccccc5)ccc4[nH]3)cc3c2[nH]c2ccccc23)cc(OC)c1OC`, the growth is reported as 93% (inactive). In the case of `O=C1c2cc3c(cc2-c2c1c1cc(F)c(F)cc1c(=O)n2CCCn1ccnc1)OCO3`, the growth is reported as -53.6% (active). `CSC1=C(N)C(=O)c2[nH]cc(CO)c2C1=N` was tested, and the growth was -73.5% (active). `CCN1CCN(Cc2ccc(C(=O)Nc3ccc(C)c(Oc4ccc(-c5[nH]nc6ncnc(N)c56)cc4)c3)cc2C(F)(F)F)CC1` was tested, and the growth was 118% (inactive). For `CC(C)=CCC[C@](C)(O)[C@H]1CC[C@]2(C)[C@@H]1CC[C@@H]1[C@@]3(C)C/C(=C/c4cccc([N+](=O)[O-])c4)C(=O)C(C)(C)[C@@H]3CC[C@]12C`, the growth was 84.3% (inactive). For `CCN(CC)S(=O)(=O)c1ccc(S(=O)(=O)N2CCC[C@@H](C(=O)N3CCN(C(=O)OC(C)(C)C)CC3)C2)cc1`, the growth was 15.6% (inactive). With `c1ccc(-c2nc(Nc3nccnn3)c3ccccc3n2)cc1` the growth was 83.5% (inactive). `CN1CC[C@@H](c2c(O)cc(O)c3c(=O)cc(-c4ccccc4Cl)oc23)[C@@H]1CO` was tested, and the growth was -44.2% (active). With `CC[C@]1(O)CC2CN(CCc3c([nH]c4ccccc34)C(C(=O)OC)(c3cc4c(cc3OC)N(C=O)[C@H]3[C@@](O)(C(=O)OC)[C@H](OC(C)=O)[C@]5(CC)[C@@H]6C[C@@H]6CN6CC[C@]43[C@@H]65)C2)C1` (stereo not given in full) the growth was 22.9% (inactive). For `O=C1CN2CCC1C/C2=C\c1ccnc2c(Cl)cccc12` (stereo not given), the growth was 90.8% (inactive).
